Assays:
Details in all cases: concentration: 1 μM,replicates: in singlicate; n = 1
PLK2 = test system: PLK2
PLK3 = test system: PLK3
PLK4 = test system: PLK4
PRKCD = test system: PRKCD
PRKCE = test system: PRKCE
PRKCH = test system: PRKCH
PRKCI = test system: PRKCI
PRKCQ = test system: PRKCQ
PRKD1 = test system: PRKD1
PRKD2 = test system: PRKD2
PRKD3 = test system: PRKD3
PRKG1 = test system: PRKG1
PRKG2 = test system: PRKG2
PRKR = test system: T1, PRKR
T1 construct: gene EIF2AK2

PRKX = test system: PRKX
PRP4 = test system: PRP4
PYK2 = test system: T2, PYK2
T2 construct: gene PTK2B

QSK = test system: QSK
RAF1 = test system: RAF1
RET = test system: RET
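Note: KINOMEscan kinase panel screen.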

Compound | %Inh (PLK2) | %Inh (PLK3) | %Inh (PLK4) | %Inh (PRKCD) | %Inh (PRKCE) | %Inh (PRKCH) | %Inh (PRKCI) | %Inh (PRKCQ) | %Inh (PRKD1) | %Inh (PRKD2) | %Inh (PRKD3) | %Inh (PRKG1) | %Inh (PRKG2) | %Inh (PRKR) | %Inh (PRKX) | %Inh (PRP4) | %Inh (PYK2) | %Inh (QSK) | %Inh (RAF1) | %Inh (RET)
CCn1c(-c2nonc2N)nc2c(C#CC(C)(C)O)nc(OCCN)cc21.Cl.Cl [GSK902056] | 0% | 0% | 3% | 81% | 97.9% | 96.5% | 20% | 89% | 14% | 14% | 37% | 39% | 97% | 0% | 91.6% | 8% | 9% | 23% | 0% | 23%
CC(C)N1C(=O)Cc2cc(Nc3ncc(C(F)(F)F)c(NCc4cccc(S(C)(=O)=O)c4)n3)ccc21 | 61% | 64% | 67% | 0% | 0% | 0% | 0% | 9% | 0% | 16% | 0% | 0% | 8% | 0% | 0% | 25% | 22% | 0% | 0% | 86%
Cl.Cl.NC[C@H](CC1CCCCC1)NC(=O)c1cc(Br)c(-c2ccnc3[nH]ccc23)s1 [GSK1581427] | 0% | 0% | 15% | 99.5% | 96.6% | 97.7% | 0% | 90.2% | 64% | 67% | 82% | 99.3% | 98.5% | 0% | 96.2% | 78% | 20% | 5% | 2% | 25%
Cc1ccc2c(-c3ccncc3)c(-c3ccc(F)cc3)nn2c1.Cl [GW461484] | 0% | 0% | 0% | 8% | 8% | 0% | 28% | 21% | 34% | 55% | 50% | 30% | 18% | 0% | 0% | 0% | 0% | 1% | 19% | 14%
O=C(NCCNc1ccnc(NCc2ccc(F)cc2)n1)c1cc2ccccc2s1 [GSK1379944] | 0% | 0% | 74% | 0% | 86% | 22% | 8% | 39% | 0% | 70% | 100% | 22% | 0% | 0% | 19% | 18% | 14% | 7% | 11% | 79%
Cc1n[nH]c2ccc(-c3cc(OC[C@@H](N)Cc4ccccc4)cnc3-c3ccoc3)cc12.O=C(O)C(F)(F)F.O=C(O)C(F)(F)F [GSK507358] | 0% | 0% | 0% | 99.8% | 95.5% | 95.9% | 33% | 95.4% | 91.4% | 99.2% | 100% | 0% | 0% | 4% | 84% | 27% | 40% | 5% | 0% | 8%

From article PMC5540273 (PLoS ONE, 2017)
